# Source: paper PMC7862700, “An all-to-all approach to the identification of sequence-specific readers for epigenetic DNA modifications on cytosine”
# Experiments:
# Assay in all cases: DAPPL (digital affinity profiling via proximity ligation, sequencing); 10 mM Tris-HCl pH 7.5, 50 mM NaCl, 1 mM DTT, 4% glycerol, room temperature, 30 min; GST-TFs on glutathione beads, 16-mer random dsDNA library, 0.1% formaldehyde crosslink after washing; high values mean tight binding
# [1] = biological target: T1, FLI1 (Homo sapiens, UniProt Q01543 1-452); conditions: protein: recombinant; tags: N-terminal GST; dsDNA, one strand shown
# T1 sequence: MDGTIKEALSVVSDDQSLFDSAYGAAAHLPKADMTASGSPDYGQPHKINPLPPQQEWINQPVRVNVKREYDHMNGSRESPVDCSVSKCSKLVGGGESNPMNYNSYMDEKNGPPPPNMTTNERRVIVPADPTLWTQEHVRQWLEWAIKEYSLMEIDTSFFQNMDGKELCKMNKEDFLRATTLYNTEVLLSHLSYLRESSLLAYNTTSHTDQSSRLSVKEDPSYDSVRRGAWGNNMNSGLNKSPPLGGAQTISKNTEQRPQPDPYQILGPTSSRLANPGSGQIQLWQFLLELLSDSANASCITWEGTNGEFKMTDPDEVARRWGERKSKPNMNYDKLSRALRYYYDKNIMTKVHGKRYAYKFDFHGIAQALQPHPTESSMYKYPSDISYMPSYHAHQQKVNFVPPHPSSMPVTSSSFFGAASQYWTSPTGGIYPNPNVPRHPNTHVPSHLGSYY
# Outline: (§1)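 Binding signal is defined as a hexamer's read frequency for one factor over its frequency for the tag-only sample. To obtain reads, GST-fused human transcription factors were expressed in yeast, captured on glutathione beads, barcoded with DNA and pooled with that sample. Pools met 200 nmole of a 16-mer random double-stranded DNA library in Tris/NaCl/DTT/glycerol buffer for 30 min at room temperature before washing, 0.1% formaldehyde crosslinking, proximity ligation (BsaI/T4 ligase, 1 h, 37 °C), PCR and Illumina NextSeq500 sequencing.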
# [2] = biological target: T2, ELK1 (Homo sapiens, UniProt P19419 1-428); conditions: protein: recombinant; tags: N-terminal GST; dsDNA, one strand shown
# T2 sequence: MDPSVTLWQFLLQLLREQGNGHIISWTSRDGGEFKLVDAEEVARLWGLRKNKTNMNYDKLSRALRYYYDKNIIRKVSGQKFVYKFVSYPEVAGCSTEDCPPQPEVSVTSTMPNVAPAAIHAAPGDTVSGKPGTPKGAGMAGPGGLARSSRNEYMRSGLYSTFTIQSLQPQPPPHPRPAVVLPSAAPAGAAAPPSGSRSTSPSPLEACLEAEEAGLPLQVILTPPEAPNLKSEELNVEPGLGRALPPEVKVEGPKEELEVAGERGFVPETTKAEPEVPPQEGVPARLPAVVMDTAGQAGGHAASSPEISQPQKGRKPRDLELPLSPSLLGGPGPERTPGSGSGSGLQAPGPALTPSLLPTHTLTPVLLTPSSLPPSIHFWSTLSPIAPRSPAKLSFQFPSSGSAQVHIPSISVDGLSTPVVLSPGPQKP
# Outline: as §1
# [3] = biological target: T3, GABPA (Homo sapiens, UniProt Q06546 1-454); conditions: protein: recombinant; tags: N-terminal GST; dsDNA, one strand shown
# T3 sequence: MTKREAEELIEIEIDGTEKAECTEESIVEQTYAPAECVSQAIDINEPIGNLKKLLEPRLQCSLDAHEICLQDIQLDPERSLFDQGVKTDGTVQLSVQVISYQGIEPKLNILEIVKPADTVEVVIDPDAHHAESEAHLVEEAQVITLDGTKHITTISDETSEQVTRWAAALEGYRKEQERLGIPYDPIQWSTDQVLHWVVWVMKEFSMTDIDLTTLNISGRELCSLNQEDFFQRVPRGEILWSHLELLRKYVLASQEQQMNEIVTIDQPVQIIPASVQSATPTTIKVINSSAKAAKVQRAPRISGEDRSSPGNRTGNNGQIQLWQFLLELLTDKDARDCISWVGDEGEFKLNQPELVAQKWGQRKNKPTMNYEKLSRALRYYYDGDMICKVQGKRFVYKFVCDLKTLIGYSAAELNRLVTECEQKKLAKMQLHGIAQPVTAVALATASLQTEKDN
# Outline: as §1
# [4] = biological target: T4, ERG (Homo sapiens, UniProt P11308 1-479); conditions: protein: recombinant; tags: N-terminal GST; dsDNA, one strand shown
# T4 sequence: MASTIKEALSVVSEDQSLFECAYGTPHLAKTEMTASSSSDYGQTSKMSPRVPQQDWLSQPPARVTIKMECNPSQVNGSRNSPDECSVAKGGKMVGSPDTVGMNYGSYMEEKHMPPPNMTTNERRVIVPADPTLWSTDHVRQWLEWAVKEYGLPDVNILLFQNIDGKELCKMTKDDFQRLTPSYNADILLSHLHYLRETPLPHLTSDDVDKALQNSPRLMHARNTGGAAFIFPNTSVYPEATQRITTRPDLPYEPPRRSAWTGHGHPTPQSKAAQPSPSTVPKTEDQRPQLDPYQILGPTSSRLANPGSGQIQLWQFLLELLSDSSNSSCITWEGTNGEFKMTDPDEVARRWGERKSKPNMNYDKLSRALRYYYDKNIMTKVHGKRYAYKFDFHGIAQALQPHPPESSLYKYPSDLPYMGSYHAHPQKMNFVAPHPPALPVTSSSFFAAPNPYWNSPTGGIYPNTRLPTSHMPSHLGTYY
# Outline: as §1
# [5] = biological target: ELF1 (Homo sapiens, UniProt P32519 1-619); conditions: protein: recombinant; tags: N-terminal GST; dsDNA, one strand shown
# Outline: as §1
# [6] = biological target: T5, EHF (Homo sapiens, UniProt Q9NZC4 1-300); conditions: protein: recombinant; tags: N-terminal GST; dsDNA, one strand shown
# T5 sequence: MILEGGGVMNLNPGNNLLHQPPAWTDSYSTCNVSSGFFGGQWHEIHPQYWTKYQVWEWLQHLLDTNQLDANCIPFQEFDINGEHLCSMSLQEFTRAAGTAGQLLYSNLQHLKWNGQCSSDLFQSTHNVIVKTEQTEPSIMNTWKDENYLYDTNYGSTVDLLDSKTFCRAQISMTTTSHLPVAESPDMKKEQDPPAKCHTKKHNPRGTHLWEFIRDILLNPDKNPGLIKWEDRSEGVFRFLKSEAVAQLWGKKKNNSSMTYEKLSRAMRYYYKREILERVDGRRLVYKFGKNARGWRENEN
# Outline: as §1
# [7] = biological target: SPI1 (Homo sapiens, UniProt P17947 1-270); conditions: protein: recombinant; tags: N-terminal GST; dsDNA, one strand shown
# Outline: as §1
# [8] = biological target: SPIB (Homo sapiens, UniProt Q01892 1-262); conditions: protein: recombinant; tags: N-terminal GST; dsDNA, one strand shown
# Outline: as §1
# [9] = biological target: T6, ELK3 (Homo sapiens, UniProt P41970 1-407); conditions: protein: recombinant; tags: N-terminal GST; dsDNA, one strand shown
# T6 sequence: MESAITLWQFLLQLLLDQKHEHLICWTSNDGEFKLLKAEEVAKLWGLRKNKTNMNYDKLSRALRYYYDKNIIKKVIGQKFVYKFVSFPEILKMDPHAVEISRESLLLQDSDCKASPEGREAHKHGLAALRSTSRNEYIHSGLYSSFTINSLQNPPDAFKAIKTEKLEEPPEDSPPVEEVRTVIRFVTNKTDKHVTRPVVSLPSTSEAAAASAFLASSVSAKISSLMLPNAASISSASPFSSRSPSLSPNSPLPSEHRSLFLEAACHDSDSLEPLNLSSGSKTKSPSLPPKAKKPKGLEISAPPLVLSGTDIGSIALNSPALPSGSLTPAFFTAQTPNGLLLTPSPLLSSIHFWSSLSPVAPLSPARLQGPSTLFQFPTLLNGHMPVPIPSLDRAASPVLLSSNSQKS
# Outline: as §1
# [10] = biological target: T7, FEV (Homo sapiens, UniProt Q99581 1-238); conditions: protein: recombinant; tags: N-terminal GST; dsDNA, one strand shown
# T7 sequence: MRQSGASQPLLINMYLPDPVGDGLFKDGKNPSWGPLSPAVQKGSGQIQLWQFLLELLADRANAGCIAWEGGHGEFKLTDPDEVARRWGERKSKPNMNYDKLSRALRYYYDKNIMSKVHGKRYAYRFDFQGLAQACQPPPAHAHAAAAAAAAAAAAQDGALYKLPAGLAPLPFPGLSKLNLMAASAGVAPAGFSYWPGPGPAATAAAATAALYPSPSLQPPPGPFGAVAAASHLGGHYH
# Outline: as §1
# [11] = biological target: ETV5 (Homo sapiens, UniProt P41161 1-510); conditions: protein: recombinant; tags: N-terminal GST; dsDNA, one strand shown
# Outline: as §1
# [12] = biological target: HSF1 (Homo sapiens, UniProt Q00613 1-529); conditions: protein: recombinant; tags: N-terminal GST; chain copies: 3; dsDNA, one strand shown
# Outline: as §1
# [13] = biological target: T8, SPIC (Homo sapiens, UniProt Q8N5J4 1-248); conditions: protein: recombinant; tags: N-terminal GST; dsDNA, one strand shown
# T8 sequence: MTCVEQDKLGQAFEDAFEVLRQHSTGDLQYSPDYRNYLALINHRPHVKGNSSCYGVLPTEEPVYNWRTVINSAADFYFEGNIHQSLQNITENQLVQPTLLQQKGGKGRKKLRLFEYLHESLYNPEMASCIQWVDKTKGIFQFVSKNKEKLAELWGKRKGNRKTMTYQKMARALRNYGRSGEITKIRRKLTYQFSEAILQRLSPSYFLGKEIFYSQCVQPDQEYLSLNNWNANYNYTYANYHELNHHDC
# Outline: as §1
# [14] = biological target: ELF4 (Homo sapiens, UniProt Q99607 1-663); conditions: protein: recombinant; tags: N-terminal GST; dsDNA, one strand shown
# Outline: as §1
# [15] = biological target: T9, ELK4 (Homo sapiens, UniProt P28324-2 1-405); conditions: protein: recombinant; tags: N-terminal GST; dsDNA, one strand shown
# T9 sequence: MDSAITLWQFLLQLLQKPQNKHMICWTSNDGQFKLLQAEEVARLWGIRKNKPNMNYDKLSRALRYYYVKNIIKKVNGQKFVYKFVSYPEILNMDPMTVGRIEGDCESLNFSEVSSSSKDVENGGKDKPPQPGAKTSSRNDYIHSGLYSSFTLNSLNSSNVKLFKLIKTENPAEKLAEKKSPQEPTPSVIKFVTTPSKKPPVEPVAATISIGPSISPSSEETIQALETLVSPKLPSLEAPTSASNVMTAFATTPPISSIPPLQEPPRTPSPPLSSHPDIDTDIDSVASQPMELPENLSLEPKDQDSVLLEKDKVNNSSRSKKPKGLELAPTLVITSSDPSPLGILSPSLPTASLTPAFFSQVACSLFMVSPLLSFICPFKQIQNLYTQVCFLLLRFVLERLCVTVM
# Outline: as §1
# [16] = biological target: T10, ETV2 (Homo sapiens, UniProt O00321 1-342); conditions: protein: recombinant; tags: N-terminal GST; dsDNA, one strand shown
# T10 sequence: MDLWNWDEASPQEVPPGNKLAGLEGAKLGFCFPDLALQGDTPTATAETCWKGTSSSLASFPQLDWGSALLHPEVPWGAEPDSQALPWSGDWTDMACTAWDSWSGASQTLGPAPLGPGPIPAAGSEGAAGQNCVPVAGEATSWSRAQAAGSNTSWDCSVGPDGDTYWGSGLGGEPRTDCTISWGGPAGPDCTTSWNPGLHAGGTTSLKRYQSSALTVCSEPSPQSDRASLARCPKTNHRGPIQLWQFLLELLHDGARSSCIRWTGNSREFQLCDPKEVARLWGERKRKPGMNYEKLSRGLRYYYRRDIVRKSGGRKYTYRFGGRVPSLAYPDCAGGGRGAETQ
# Outline: as §1
# [17] = biological target: T11, ELF3 (Homo sapiens, UniProt P78545 1-371); conditions: protein: recombinant; tags: N-terminal GST; dsDNA, one strand shown
# T11 sequence: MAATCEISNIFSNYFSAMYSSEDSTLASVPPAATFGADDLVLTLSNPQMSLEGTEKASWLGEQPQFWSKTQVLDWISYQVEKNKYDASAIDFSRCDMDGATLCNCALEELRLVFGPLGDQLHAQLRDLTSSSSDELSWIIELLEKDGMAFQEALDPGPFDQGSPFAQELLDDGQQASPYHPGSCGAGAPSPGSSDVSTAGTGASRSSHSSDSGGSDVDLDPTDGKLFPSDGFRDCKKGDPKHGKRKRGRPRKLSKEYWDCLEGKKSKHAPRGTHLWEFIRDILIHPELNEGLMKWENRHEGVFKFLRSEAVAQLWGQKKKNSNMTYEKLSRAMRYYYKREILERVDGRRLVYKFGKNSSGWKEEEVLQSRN
# Outline: as §1
# [18] = biological target: CRX (Homo sapiens, UniProt O43186 1-299); conditions: protein: recombinant; tags: N-terminal GST; dsDNA, one strand shown
# Outline: as §1
# [19] = biological target: ETV1 (Homo sapiens, UniProt P50549 1-477); conditions: protein: recombinant; tags: N-terminal GST; dsDNA, one strand shown
# Outline: as §1
# Sequence of ELF4 (Q99607 whole entry): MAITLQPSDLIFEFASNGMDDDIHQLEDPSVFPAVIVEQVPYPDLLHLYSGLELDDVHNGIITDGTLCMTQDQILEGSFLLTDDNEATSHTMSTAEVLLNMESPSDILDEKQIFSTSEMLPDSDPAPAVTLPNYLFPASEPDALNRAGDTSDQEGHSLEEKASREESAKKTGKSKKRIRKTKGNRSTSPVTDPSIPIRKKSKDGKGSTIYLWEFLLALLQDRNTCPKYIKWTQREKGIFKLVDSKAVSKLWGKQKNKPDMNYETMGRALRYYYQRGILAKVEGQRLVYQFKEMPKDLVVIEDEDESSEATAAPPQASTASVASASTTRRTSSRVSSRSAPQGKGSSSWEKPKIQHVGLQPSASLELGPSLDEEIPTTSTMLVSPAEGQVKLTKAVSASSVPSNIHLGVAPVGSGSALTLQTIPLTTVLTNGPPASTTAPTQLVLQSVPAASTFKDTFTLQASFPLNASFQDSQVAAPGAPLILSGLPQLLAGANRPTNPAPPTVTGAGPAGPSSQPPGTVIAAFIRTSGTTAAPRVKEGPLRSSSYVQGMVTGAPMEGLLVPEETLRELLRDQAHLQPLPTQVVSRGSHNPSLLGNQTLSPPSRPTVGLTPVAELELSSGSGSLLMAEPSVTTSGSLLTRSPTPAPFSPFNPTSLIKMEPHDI
# Sequence of ETV1 (P50549 whole entry): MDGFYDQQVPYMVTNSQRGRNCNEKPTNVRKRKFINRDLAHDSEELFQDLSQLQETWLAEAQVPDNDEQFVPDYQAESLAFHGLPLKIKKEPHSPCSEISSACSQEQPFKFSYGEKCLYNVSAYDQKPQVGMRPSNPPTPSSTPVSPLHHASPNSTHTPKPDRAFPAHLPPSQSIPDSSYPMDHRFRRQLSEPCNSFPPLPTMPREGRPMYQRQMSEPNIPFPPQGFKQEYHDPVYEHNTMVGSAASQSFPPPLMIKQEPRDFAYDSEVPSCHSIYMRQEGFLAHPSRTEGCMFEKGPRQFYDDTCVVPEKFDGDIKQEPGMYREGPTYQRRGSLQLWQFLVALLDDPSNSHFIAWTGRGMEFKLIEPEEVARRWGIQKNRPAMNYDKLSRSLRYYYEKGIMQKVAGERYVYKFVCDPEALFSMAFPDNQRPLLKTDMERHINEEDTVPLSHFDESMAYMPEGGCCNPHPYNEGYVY
# Sequence of SPIB (Q01892 whole entry): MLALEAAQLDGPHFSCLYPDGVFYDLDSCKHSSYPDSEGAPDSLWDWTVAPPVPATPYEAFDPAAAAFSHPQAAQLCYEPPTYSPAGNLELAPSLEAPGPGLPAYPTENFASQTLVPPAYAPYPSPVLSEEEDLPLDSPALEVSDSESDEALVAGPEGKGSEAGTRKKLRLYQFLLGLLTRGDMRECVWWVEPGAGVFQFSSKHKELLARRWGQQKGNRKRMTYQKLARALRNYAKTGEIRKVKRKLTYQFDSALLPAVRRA
# Sequence of ETV5 (P41161 whole entry): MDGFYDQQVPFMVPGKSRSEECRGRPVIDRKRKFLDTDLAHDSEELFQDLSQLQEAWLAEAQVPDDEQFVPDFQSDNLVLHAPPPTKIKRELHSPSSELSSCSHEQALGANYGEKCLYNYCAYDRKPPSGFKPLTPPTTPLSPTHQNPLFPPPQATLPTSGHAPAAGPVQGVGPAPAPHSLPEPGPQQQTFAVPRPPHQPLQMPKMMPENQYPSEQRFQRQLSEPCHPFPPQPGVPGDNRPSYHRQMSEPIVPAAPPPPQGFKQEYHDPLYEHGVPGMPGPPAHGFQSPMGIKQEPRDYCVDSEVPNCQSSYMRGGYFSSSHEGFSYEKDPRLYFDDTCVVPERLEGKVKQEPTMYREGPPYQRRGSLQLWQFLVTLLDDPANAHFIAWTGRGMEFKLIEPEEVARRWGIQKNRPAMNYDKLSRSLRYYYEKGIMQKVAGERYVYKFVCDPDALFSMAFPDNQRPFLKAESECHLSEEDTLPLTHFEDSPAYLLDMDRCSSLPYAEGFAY
# Sequence of CRX (O43186 whole entry): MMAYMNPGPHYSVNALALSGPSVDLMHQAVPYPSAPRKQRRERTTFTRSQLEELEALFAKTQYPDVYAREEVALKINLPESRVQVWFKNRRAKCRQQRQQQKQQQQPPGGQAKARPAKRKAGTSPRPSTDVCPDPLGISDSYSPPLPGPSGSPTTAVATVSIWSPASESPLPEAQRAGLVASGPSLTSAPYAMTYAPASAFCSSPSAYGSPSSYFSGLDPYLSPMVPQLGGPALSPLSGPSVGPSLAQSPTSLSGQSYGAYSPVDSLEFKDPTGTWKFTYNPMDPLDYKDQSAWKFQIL
# Sequence of HSF1 (Q00613 whole entry): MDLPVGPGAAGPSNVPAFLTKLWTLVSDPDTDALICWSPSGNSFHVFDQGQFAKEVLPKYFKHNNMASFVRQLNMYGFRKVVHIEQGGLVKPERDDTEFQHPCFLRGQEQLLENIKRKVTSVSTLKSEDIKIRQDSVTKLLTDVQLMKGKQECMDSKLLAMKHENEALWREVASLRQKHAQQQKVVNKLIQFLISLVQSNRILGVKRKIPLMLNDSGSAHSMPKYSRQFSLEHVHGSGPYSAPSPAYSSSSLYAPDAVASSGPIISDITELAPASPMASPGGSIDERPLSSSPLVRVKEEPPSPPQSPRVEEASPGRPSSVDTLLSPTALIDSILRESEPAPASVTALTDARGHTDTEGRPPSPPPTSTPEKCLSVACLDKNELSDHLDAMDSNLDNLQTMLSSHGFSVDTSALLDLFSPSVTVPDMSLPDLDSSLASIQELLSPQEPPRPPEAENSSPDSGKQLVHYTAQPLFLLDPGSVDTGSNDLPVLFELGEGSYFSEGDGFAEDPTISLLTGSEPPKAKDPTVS
# Sequence of ELF1 (P32519 whole entry): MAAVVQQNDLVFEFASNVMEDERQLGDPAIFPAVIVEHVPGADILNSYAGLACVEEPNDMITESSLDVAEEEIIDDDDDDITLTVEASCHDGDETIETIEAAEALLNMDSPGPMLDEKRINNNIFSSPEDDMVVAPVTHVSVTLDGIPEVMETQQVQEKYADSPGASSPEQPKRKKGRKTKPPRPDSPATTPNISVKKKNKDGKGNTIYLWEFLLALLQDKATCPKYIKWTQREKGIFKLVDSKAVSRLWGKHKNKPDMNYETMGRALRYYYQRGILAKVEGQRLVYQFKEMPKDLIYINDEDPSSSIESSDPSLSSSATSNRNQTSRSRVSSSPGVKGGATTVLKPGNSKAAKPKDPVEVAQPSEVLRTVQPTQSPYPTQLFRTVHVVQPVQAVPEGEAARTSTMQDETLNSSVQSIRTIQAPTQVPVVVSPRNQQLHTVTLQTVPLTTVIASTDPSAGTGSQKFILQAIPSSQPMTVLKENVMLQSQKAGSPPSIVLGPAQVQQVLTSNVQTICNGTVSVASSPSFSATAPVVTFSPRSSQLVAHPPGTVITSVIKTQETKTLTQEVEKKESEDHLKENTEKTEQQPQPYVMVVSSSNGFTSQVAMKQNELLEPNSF
sequence,measurement,setting,value
CGTATT,binding signal,[1],"1.24 fold enrichment (6-mer frequency, TF over GST control)"
same,binding signal,[2],"1.18 fold enrichment (6-mer frequency, TF over GST control)"
same,binding signal,[3],"1.12 fold enrichment (6-mer frequency, TF over GST control)"
same,binding signal,[4],"1.15 fold enrichment (6-mer frequency, TF over GST control)"
same,binding signal,[5],"1.11 fold enrichment (6-mer frequency, TF over GST control)"
same,binding signal,[6],"1.12 fold enrichment (6-mer frequency, TF over GST control)"
same,binding signal,[7],"1.17 fold enrichment (6-mer frequency, TF over GST control)"
same,binding signal,[8],"1.24 fold enrichment (6-mer frequency, TF over GST control)"
same,binding signal,[9],"1.38 fold enrichment (6-mer frequency, TF over GST control)"
same,binding signal,[10],"1.07 fold enrichment (6-mer frequency, TF over GST control)"
same,binding signal,[11],"1.2 fold enrichment (6-mer frequency, TF over GST control)"
same,binding signal,[12],"1.21 fold enrichment (6-mer frequency, TF over GST control)"
same,binding signal,[13],"1.22 fold enrichment (6-mer frequency, TF over GST control)"
same,binding signal,[14],"1.16 fold enrichment (6-mer frequency, TF over GST control)"
same,binding signal,[15],"1.18 fold enrichment (6-mer frequency, TF over GST control)"
same,binding signal,[16],"1.38 fold enrichment (6-mer frequency, TF over GST control)"
same,binding signal,[17],"1.04 fold enrichment (6-mer frequency, TF over GST control)"
same,binding signal,[18],"1.46 fold enrichment (6-mer frequency, TF over GST control)"
same,binding signal,[19],"1.22 fold enrichment (6-mer frequency, TF over GST control)"
